Calls of active or inactive are those of the source. Unless noted, the rule behind the calls is not given here.
Legend:
[1] = system: Wnt5a (protein binding on small-molecule microarray); assay: Wnt5a binders on small-molecule microarray, primary screen, biophysical, 635/667 nm fluorescence (AID 1142); conditions: 635 nm fluorescence, higher = more signal;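 note: fluorescence read at 667 nm with signal to noise per printed feature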
[2] = cell viability in Huh7 cells, primary screen, cytotoxicity control for HCV replication inhibitor project, CellTiter-Glo luminescence, basal, 48 h (AID 1143); conditions: Huh7 HCV replicon, higher = more signal, called active from +8 up or from −8 down;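 note: Huh7 hepatoma cells carrying a hepatitis C replication reporter with no stimulus; test concentration not given here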
[3] = P. aeruginosa biofilm formation inhibitors, primary screen, PAO1 strain, BacTiter-Glo luminescence, LB-PBS (AID 1144); conditions: 12 h, higher = more signal
[4] = CREB reporter modulators without forskolin, primary screen, cell-based, PC12, CRE-LacZ reporter, unstimulated (AID 1145); conditions: no forskolin, luminescence, 4.5 h, higher = more signal, called active from +8 up or from −8 down
[5] = CREB reporter modulators under forskolin, primary screen, cell-based, PC12, CRE-LacZ reporter, forskolin-stimulated (AID 1146); conditions: luminescence, 4.5 h, higher = more signal, called active from +8 up or from −8 down;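 note: PC12 cells with 6xCRE LacZ reporter stimulated by forskolin 10 µM; beta-galactosidase reporter signal reflecting CREB driven transcription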
[6] = molecular target: Streptavidin (Streptomyces avidinii) (UniProt P22629); assay: streptavidin binders on small-molecule microarray, primary screen, artefact control for SMM compound annotation, biophysical, 635/667 nm fluorescence (AID 1147); conditions: streptavidin binding, higher = more signal;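 note: signal reflects streptavidin binding to arrayed compounds as a control protein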
[7] = small-molecule binders of probe aInhba, primary screen, biochemical, small-molecule microarray, 635/667 nm fluorescence (AID 1148); conditions: higher = more signal;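 note: score merges 667nm spot fluorescence with signal-to-noise for antibody binding to printed compounds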
Torsin-1A (Homo sapiens) [8] = molecular target: Torsin-1A (Homo sapiens) (UniProt O14656); assay: torsin A binders from cell lysate, primary screen, small-molecule microarray, wild-type, 635/667 nm (AID 1149); conditions: COS7 hTOR1A-WT lysate, 635 nm fluorescence, higher = more signal
Torsin-1A (Homo sapiens) [9] = molecular target: Torsin-1A (Homo sapiens) (UniProt O14656); assay: small-molecule binders of mutant TOR1A in lysate, primary screen, cell lysate, small-molecule microarray, COS7 lysate, 635/667 nm fluorescence (AID 1150); conditions: COS7 hTOR1A mutant lysate, 635 nm fluorescence, higher = more signal;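 note: score pools 667 nm emission and signal to noise measuring lysate protein binding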
[10] = system: Sonic hedgehog protein (Shh); assay: small-molecule binders of Shh protein, primary screen, biochemical, small-molecule microarray, 635/667 nm fluorescence (AID 1151); conditions: small-molecule microarray binding, 635 nm fluorescence; higher = more signal;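 note: Shh protein binding to compounds spotted on small-molecule microarray slides; score combines spot fluorescence intensity with signal-to-noise across triplicate slides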
[11] = E. coli DRC41 culture turbidity changes, primary screen, E. coli filamentation inducer project, strain DRC41, OD650, 48 h (AID 1152);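 note: E. coli MC1000 strain DRC41 lacking acrAB efflux pump and sulA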; conditions: E. coli DRC41 (acrAB sulA), higher = more signal, called active from +8 up or from −8 down
[12] = small-molecule binders of probe aLefty1, primary screen, biochemical, small-molecule microarray, 635/667 nm fluorescence (AID 1153); conditions: higher = more signal;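 note: score merges spot fluorescence with signal-to-noise ratio from the scanned slide images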
[13] = PSAC antagonists in infected red cells, primary screen, cell-based, P. falciparum Indochina, OD700, 1 h (AID 1154); conditions: P. falciparum Indochina infected RBC osmotic lysis, higher = more signal, called active from +8 up or from −8 down
[14] = PSAC antagonists in infected red cells, primary screen, cell-based, P. falciparum Indochina, OD700, 2 h (AID 1155);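 note: lysis reports solute entry through the parasite surface anion channel PSAC; channel blockers reduce lysis of infected cells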; conditions: P. falciparum Indochina infected erythrocytes, osmotic lysis OD700; higher = more signal, called active from +8 up or from −8 down
[15] = osmotic lysis modulators in infected erythrocytes, primary screen, PSAC antagonist project, cell-based, P. falciparum Indochina, OD700, 3 h (AID 1156); conditions: higher = more signal, called active from +8 up or from −8 down
[16] = PSAC antagonists in infected red cells, primary screen, cell-based, P. falciparum Indochina, OD700, 18 h (AID 1157); conditions: P. falciparum Indochina infected erythrocytes, osmotic lysis OD700, 18 h; higher = more signal, called active from +8 up or from −8 down
[17] = modulators of S6 phosphorylation in cells, primary screen, cell-based, A549, cytoblot, luminescence, serum-stimulated (AID 1158); conditions: A549 phospho-S6 cytoblot, 5 h, higher = more signal;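 note: serum-stimulated A549 lung adenocarcinoma cells; signal is phosphorylated S6 detected by cytoblot immunostaining with HRP secondary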
[18] = molecular target: NADPH oxidase 2 (Homo sapiens) (UniProt P04839); assay: NOX2-dependent H2O2 signal modulators, primary screen, NOX inhibitor project, cell-based, HEK293-NOX2, PMA-stimulated, Amplex Red fluorescence (AID 1159); conditions: 45 min, higher = more signal, called active from +8 up or from −8 down; note: test concentration not given here
[19] = molecular target: NADPH oxidase 4 (Homo sapiens) (UniProt Q9NPH5); assay: NOX4-dependent H2O2 signal modulators, primary screen, NOX inhibitor project, cell-based, HEK293-NOX4, tetracycline-induced, Amplex Red fluorescence (AID 1160); conditions: 45 min, higher = more signal, called active from +8 up or from −8 down
[20] = molecular target: NADPH oxidase 5 (Homo sapiens) (UniProt Q96PH1); assay: NOX5-dependent H2O2 signal modulators, primary screen, NOX inhibitor project, cell-based, HEK293-NOX5, Amplex Red fluorescence (AID 1161); conditions: HEK293-NOX5, ionomycin, 45 min, higher = more signal
NADPH oxidase 5 (Homo sapiens), sequence (Q96PH1 whole entry, looked up): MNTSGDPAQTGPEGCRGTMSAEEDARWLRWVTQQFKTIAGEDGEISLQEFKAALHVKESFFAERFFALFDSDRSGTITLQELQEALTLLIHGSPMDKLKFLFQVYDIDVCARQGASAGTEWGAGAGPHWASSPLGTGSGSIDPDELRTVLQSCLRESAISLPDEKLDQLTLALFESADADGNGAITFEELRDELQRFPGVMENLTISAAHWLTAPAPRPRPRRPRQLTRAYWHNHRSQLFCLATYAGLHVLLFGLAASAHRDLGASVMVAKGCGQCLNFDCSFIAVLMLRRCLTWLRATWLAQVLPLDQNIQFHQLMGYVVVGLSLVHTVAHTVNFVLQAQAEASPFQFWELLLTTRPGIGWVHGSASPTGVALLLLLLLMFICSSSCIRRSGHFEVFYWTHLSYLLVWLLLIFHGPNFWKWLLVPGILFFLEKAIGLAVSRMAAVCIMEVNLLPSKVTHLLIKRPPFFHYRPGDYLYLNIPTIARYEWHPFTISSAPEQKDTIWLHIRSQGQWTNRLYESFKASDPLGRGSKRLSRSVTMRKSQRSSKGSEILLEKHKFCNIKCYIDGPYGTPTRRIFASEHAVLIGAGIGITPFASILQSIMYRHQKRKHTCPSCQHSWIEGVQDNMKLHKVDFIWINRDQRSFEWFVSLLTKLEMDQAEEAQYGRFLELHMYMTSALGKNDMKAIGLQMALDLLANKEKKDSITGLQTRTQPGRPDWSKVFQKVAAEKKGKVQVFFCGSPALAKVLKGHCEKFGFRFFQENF

Torsin-1A (Homo sapiens), sequence (O14656 whole entry, looked up): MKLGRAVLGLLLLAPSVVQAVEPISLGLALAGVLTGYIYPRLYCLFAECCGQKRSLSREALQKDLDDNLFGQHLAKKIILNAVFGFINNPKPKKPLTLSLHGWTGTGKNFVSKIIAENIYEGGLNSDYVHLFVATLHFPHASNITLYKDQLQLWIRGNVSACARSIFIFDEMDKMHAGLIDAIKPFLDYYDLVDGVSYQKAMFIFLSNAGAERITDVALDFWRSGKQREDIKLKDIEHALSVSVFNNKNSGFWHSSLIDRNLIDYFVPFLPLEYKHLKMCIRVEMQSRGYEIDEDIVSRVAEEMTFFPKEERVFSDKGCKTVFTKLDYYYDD
Streptavidin (Streptomyces avidinii), sequence (P22629 whole entry, looked up): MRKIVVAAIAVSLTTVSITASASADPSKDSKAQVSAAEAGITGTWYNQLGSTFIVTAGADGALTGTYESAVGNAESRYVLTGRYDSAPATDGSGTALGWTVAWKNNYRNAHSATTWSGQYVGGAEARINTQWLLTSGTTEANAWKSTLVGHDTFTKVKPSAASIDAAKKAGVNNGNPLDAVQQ
NADPH oxidase 4 (Homo sapiens), sequence (Q9NPH5 whole entry, looked up): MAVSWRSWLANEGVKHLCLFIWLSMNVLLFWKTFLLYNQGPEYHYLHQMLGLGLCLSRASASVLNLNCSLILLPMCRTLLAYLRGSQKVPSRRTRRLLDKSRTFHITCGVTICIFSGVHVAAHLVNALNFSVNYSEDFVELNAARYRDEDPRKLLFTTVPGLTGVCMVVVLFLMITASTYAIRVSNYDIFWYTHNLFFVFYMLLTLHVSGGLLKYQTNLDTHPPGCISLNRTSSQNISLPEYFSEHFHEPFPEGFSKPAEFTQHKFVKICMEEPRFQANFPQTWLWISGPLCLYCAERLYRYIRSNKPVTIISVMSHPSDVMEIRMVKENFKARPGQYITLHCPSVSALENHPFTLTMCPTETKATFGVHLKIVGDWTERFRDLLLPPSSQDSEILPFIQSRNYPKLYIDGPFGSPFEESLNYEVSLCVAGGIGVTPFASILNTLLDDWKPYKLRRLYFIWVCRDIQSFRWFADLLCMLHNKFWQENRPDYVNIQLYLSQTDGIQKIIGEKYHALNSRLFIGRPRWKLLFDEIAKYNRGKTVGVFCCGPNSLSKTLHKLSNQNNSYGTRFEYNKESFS
NADPH oxidase 2 (Homo sapiens), sequence (P04839 whole entry, looked up): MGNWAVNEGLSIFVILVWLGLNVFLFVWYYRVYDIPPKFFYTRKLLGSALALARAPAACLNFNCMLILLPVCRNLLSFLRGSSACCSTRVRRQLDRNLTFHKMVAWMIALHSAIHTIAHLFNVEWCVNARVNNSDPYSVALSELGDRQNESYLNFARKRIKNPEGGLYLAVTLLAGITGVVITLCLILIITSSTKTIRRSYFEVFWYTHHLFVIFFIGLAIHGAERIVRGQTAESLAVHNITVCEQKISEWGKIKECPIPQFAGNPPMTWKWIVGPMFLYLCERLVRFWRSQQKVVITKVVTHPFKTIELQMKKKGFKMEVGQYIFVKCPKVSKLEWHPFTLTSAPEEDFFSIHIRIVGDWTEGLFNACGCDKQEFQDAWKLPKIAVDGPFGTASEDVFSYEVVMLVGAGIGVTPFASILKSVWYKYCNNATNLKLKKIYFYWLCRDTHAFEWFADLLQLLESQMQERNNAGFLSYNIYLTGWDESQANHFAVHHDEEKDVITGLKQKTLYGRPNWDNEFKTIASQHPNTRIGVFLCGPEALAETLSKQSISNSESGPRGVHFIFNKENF

SMILES | composite z-score [1] | z-score [2] | z-score [3] | z-score [4] | z-score [5] | composite z-score [6] | composite z-score [7] | composite z-score (Torsin-1A (Homo sapiens) [8]) | composite z-score (Torsin-1A (Homo sapiens) [9]) | composite z-score [10] | z-score [11] | composite z-score [12] | z-score [13] | z-score [14] | z-score [15] | z-score [16] | z-score [17] | z-score [18] | z-score [19] | z-score [20]
CCOC(=O)C[C@H]1[C@H](OC(=O)c2ccc(-c3ccccc3)cc2)[C@@H](NC(=O)Cc2ccc(OC)cc2)c2cc(OCCCO)ccc2N1C(=O)c1ccccc1 | 0.118 | -1.02 (inactive) | 0.338 (inactive) | -0.505 (inactive) | -0.15 (inactive) | -0.0322 | -0.0645 | -0.36 | 0.023 | 0.265 | -0.539 (inactive) | 0.206 | 1.84 (inactive) | -0.259 (inactive) | 0.438 (inactive) | 0.285 (inactive) | 1.3 | -1.43 (inactive) | -1.72 (inactive) | -0.795
CCCC[C@H]1OB(O)C[C@H]2C1=C(COC)C[C@H]1C(=O)N(C)C(=O)[C@H]12 | 0.277 | 0.203 (inactive) | 0.573 (inactive) | 0.76 (inactive) | 0.505 (inactive) | 0.727 | -0.0093 | 0.408 | 0.301 | 1.32 | -0.971 (inactive) | -0.196 | 0.431 (inactive) | 0.0082 (inactive) | -1.19 (inactive) | 0.232 (inactive) | -0.18 | -0.251 (inactive) | 0.221 (inactive) | 0.786
CC(C)C(=C=CC[C@H](O)c1ccc(OCCO)cc1)CCO | 0.803 | -1.97 (inactive) | -0.596 (inactive) | 3.49 (inactive) | 0.36 (inactive) | 0.0996 | -0.179 | 1.37 | 0.653 | 2.05 | -0.595 (inactive) | 0.0945 | 9.47 (active) | 1.99 (inactive) | 1.11 (inactive) | 0.553 (inactive) | -0.365 | -1.06 (inactive) | -0.581 (inactive) | -1.96
C=C[C@H](OC)[C@@H](OC(=O)Nc1ccc(OC)cc1)c1ccc(O)c(F)c1 | -0.311 | -3.6 (inactive) | -0.689 (inactive) | 1.24 (inactive) | 3.4 (inactive) | -1.2 | -0.179 | 0.732 | -0.11 | 0.665 | 0.496 (inactive) | 0.0921 | 4.19 (inactive) | 0.484 (inactive) | -0.433 (inactive) | 0.253 (inactive) | -0.102 | -1.5 (inactive) | 1.1 (inactive) | 5.13
COc1ccc(CCNC(=O)[C@@]2(Sc3ccc(C)cc3)CC(=O)N(C3Cc4ccccc4C3)[C@@H]2c2ccc(CO)cc2I)cc1 | -0.234 | -1.23 (inactive) | 0.74 (inactive) | 0.649 (inactive) | 1.82 (inactive) | -0.814 | -0.196 | -0.27 | 0.0598 | -0.862 | 0.657 (inactive) | 0.627 | 10.7 (active) | 1.95 (inactive) | 0.497 (inactive) | 0.768 (inactive) | -0.123 | 1.51 (inactive) | -1.66 (inactive) | 1.9
CCCC[C@@H]1C[C@H]1[C@@H](NC(=O)c1ccco1)c1ccccc1C(F)(F)F | 0.667 | -0.547 (inactive) | 0.431 (inactive) | 0.773 (inactive) | 1.3 (inactive) | 1.42 | 2.01 | 0.408 | -0.0311 | 0.0509 | -1.91 (inactive) | 2.47 | 0.233 (inactive) | 0.105 (inactive) | -0.104 (inactive) | 0.471 (inactive) | -0.278 | -0.295 (inactive) | -1.28 (inactive) | -1.26
C=CCNC(=O)[C@@H]1[C@H]2C(=O)O[C@H](c3ccccc3)[C@H](c3ccccc3)N2[C@H](c2ccccc2OCCO)[C@@]12C(=O)N(C(=O)OCCOC)c1ccccc12 | 0.562 | -4.46 (inactive) | 1.23 (inactive) | 0.204 (inactive) | -0.768 (inactive) | 0.209 | -0.0259 | 0.226 | 0.603 | 2.17 | -0.91 (inactive) | 0.238 | 2.92 (inactive) | 1.24 (inactive) | -0.693 (inactive) | 1.05 (inactive) | -0.458 | 1.88 (inactive) | -0.691 (inactive) | -0.1
COC(=O)[C@@]1(CCS(=O)(=O)c2ccccc2)N=C(c2ccc(OCCCO)cc2)O[C@H]1c1ccccc1CN=[N+]=[N-] | 0.351 | -2.7 (inactive) | 0.945 (inactive) | 1.38 (inactive) | -1.43 (inactive) | 0.415 | 0.0808 | 0.252 | 0.869 | 0.281 | -0.146 (inactive) | 0.365 | 19.6 (active) | 3.74 (inactive) | 1.26 (inactive) | 1.33 (inactive) | 0.208 | -0.899 (inactive) | 0.495 (inactive) | -0.807
COCCOC(=O)N1C(=O)[C@@]2(c3cc(C#CCC(C(=O)OC)C(=O)OC)ccc31)[C@H](c1ccccc1OCCO)N1[C@H](c3ccccc3)[C@H](c3ccccc3)OC(=O)[C@H]1[C@@H]2C(=O)N1CCN(c2ncccn2)CC1 | 0.621 | -4.45 (inactive) | -1.09 (inactive) | -0.479 (inactive) | 1.7 (inactive) | 0.635 | 0.0384 | 1.01 | 1.19 | 1.89 | 1.2 (inactive) | 1.16 | 2.83 (inactive) | 1.11 (inactive) | 1.28 (inactive) | 0.851 (inactive) | -0.139 | 0.823 (inactive) | 0.656 (inactive) | 1.27
